JMJD2A Tudor – blocks the human JMJD2A Tudor domain; AlphaScreen JMJD2A-Tudor / H3K4me3 peptide binding; Potency, µM (top dose mostly 114 µM), actives largely listed as inhibitors; 390,000 compounds, 4.4% hits; note: nearly all actives have a fitted effect of over 50% in size
BAZ2B block – inhibitors of human BAZ2B bromodomain; AlphaScreen BAZ2B-H3K14Ac peptide displacement; Potency, µM (top dose mostly 114 µM), hits mostly inhibitors; 360,000 compounds, 4.4% hits; AID 504333; note: nearly all actives have a fitted effect of over 60% in size
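AlphaScreen luminescence quantifies BAZ2B engagement of H3K14Ac peptide; the protein and biotinylated peptide are both at 50 nM final, buffer PBS pH 7.4 with 0.01% Tween-20, all steps at room temperature.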
HP1b chromo inh – HP1-beta chromodomain-methylated histone interaction inhibition. P83916. AlphaScreen HP1-beta / biotin-H3K9me3 peptide binding. Potency, µM (doses to about 114 µM), usual class: inhibitors. 390,000 compounds, 0.56% hits; note: nearly all actives have a fitted effect of over 70% in size
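HP1-beta protein (50 nM final) preincubated 30 min at room temperature with biotinylated H3(1-18)K9me3 peptide (50 nM) in PBS pH 7.4, 0.01% Tween-20, then compound added for 30 min. AlphaScreen streptavidin donor/nickel chelate acceptor beads (10 ug/mL final), 30 min dark, luminescence read.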
Sfp PPTase inh – Sfp phosphopantetheinyl transferase inhibition; Q9F4F7; Biochemical Sfp PPTase activity, qHTS; Potency, µM, hits mostly inhibitors; 310,000 compounds, 3.5% hits; AID 1490;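 note: the enzyme is Sfp with the accession as filed and its product quenches rhodamine fluorescence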
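Reaction rates are the 30-min fluorescence difference (ex 525, em 598 nm) in wells containing 15 nM Sfp, 5 uM rhodamine-CoA and 12.5 uM BHQ-2-YbbR at pH 7.6 with 10 mM MgCl2.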
G9a block – G9a (human) methyltransferase inhibition; Q96KQ7; G9a H3K9 monomethylation, AlphaScreen, 2 h; Potency, µM (doses to about 102 µM), hits mostly inhibitors; 350,000 compounds, 8.8% hits; note: nearly all actives have a fitted effect of over 75% in size
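Step 1: enzyme (final 20 nM) with compound, 15 min RT. Step 2: substrate peptide 500 nM and SAM 20 uM, 2 h RT. Step 3: anti-H3K9me1 antibody and AlphaScreen beads, 10 min, then plate read.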
L3MBTL1 inh – blocks human L3MBTL1; Q9Y468; AlphaScreen L3MBTL1–H3K9me1 peptide binding; Potency, µM (titrated, usually from 57.1 µM), hits mostly inhibitors; 230,000 compounds, 0.66% hits; AID 485360; note: nearly all actives have a fitted effect of over 60% in size
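Displacement of a biotinylated histone H3(1-15) peptide monomethylated at Lys9 (75 nM) from L3MBTL1 (50 nM) was measured by AlphaScreen after a 30 min room-temperature compound incubation; cefsulodin titration served as intraplate control.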
Of the large screens only hits and unclear results are named; the others gave an inactive call; ! = not confirmed by another sample. Hits are enriched below; roughly 12% of the tested compounds scored in any of these assays. Calls come from the whole dose curve; as a rule, active = well fitted curve in the direction sought with a large enough effect; inconclusive = small, poorly fitted or top-dose-only effect, or another doubt; inactive = no such curve, though single readings can be large; an effect the other way counts as inactive or inconclusive.

Cc1[nH]n(-c2ncc(-c3ccc(Cl)cc3)s2)c(=O)c1C(c1ccc(Cl)cc1)C(C#N)C#N (stereo not drawn)	JMJD2A Tudor 56.2µM, BAZ2B block inconclusive, HP1b chromo inh inconclusive, Sfp PPTase inh inconclusive, G9a block inconclusive
O=C1c2ccccc2C(=O)N1CCc1nc2ccccc2c(=O)n1Cc1ccco1	Sfp PPTase inh 50µM
O=C(c1ccc(F)cc1)n1nc(-c2cccnc2)nc1NCc1ccc(F)cc1	none (no result: Sfp PPTase inh, L3MBTL1 inh)
CC1COc2c(N3CCN(C)CC3)c(F)cc3c(=O)c(C(=O)O)cn1c23 (stereo not drawn)	none (no result: L3MBTL1 inh)
O=C1c2ccccc2C(=O)N1c1cccc(=O)[nH]1	none (no result: BAZ2B block, HP1b chromo inh, Sfp PPTase inh, G9a block, L3MBTL1 inh)
CC(c1ccccc1)n1c(-c2cccs2)nc2c(c(=O)c3ccccc3n2C)c1=O (stereo not drawn)	BAZ2B block inconclusive, Sfp PPTase inh 79µM (no result: L3MBTL1 inh)
Nc1c(C(=O)Nn2cnnc2)cc([N+](=O)[O-])cc1[N+](=O)[O-]	G9a block 50µM (no result: JMJD2A Tudor, HP1b chromo inh)
Cc1cnc2c3c(cc(Cl)c2c1)-c1ccccc1S(=O)(=O)N3	JMJD2A Tudor 20µM (no result: BAZ2B block, Sfp PPTase inh, G9a block, L3MBTL1 inh)
COc1ccc(N2CCN(C(CNC(=O)C(=O)NCc3cccs3)c3ccco3)CC2)cc1 (stereo not drawn)	BAZ2B block inconclusive, G9a block 40µM
COc1ccc(CCNC(=O)CN(C2CCCCC2)S(C)(=O)=O)cc1OC	G9a block 32µM
C(=N\Nc1nc(-c2ccccc2)cs1)/c1cccnc1	JMJD2A Tudor inconclusive, BAZ2B block inconclusive, Sfp PPTase inh 56µM, G9a block inconclusive
COc1ccc(C(C(=O)NC2CCCC2)N(CCO)C(=O)Cn2nnc(-c3ccc(C)o3)n2)cc1OC (stereo not drawn)	G9a block 28µM (no result: L3MBTL1 inh)
Nc1c(O)ccc2c1C(=O)c1ccccc1C2=O	JMJD2A Tudor inconclusive, BAZ2B block 25.1µM, HP1b chromo inh 15.8µM, G9a block 2.51µM, L3MBTL1 inh inconclusive
NS(=O)(=O)c1ccc(N/N=C/c2ccccc2C(=O)O)c([N+](=O)[O-])c1	L3MBTL1 inh inconclusive
C/C=C(/C)C(=O)Nc1cccc(C2=NOC3(C2)C[C@H](C(N)=O)N(C(=O)c2ccc(Cl)cc2)C3)c1 (stereo partly drawn)	none (no result: L3MBTL1 inh)
COc1ccc(CNC(=O)CC2C[C@H](C(=O)N3CCCCC3)[C@@]3(C)c4[nH]c5ccccc5c4CCN3C2=O)cc1OC (stereo partly drawn)	none (no result: BAZ2B block, Sfp PPTase inh, G9a block)
CCSC[C@H](NC(=O)[C@H](C)NC(=O)[C@@H](N)Cc1ccc(O)cc1)C(=O)N[C@@H](CC(=O)O)C(=O)N[C@H](C(=O)N[C@@H](C)C(=O)N[C@H](C(=O)N[C@@H](CSCC)C(=O)N[C@H](C(=O)N[C@H](C(=O)N[C@@H](Cc1cnc[nH]1)C(=O)N[C@@H](CCCNC(=N)N)C(=O)N[C@@H](CC(C)C)C(=O)N[C@@H](C)C(=O)NCC(=O)N[C@@H](CC(C)C)C(=O)N[C@@H](CC(C)C)C(=O)N[C@@H](CO)C(=O)N[C@@H](CCCNC(=N)N)C(=O)N[C@@H](CO)C(=O)NCC(=O)NCC(=O)N[C@H](C(=O)N[C@H](C(=O)N[C@@H](CCCCN)C(=O)N[C@@H](CC(N)=O)C(=O)N[C@@H](CC(N)=O)C(=O)N[C@@H](Cc1ccccc1)C(=O)N[C@H](C(=O)N1CCC[C@H]1C(=O)N[C@H](C(=O)N[C@@H](CC(N)=O)C(=O)N[C@H](C(=O)NCC(=O)N[C@@H](CO)C(=O)N[C@@H](CCCCN)C(=O)N[C@@H](C)C(=O)N[C@@H](Cc1ccccc1)C(N)=O)C(C)C)[C@@H](C)O)C(C)C)C(C)C)C(C)C)[C@@H](C)O)C(C)C)[C@@H](C)O)[C@@H](C)O	none (no result: JMJD2A Tudor, BAZ2B block, HP1b chromo inh, G9a block, L3MBTL1 inh)
COc1ccc(N2CCN(C(CNC(=O)C(=O)NC3CCCC3)c3ccco3)CC2)cc1 (stereo not drawn)	G9a block 7.1µM (no result: Sfp PPTase inh)
Cn1c(=O)oc2cc(S(=O)(=O)N3CCC(C(=O)Nc4ccc(F)c(Cl)c4)CC3)ccc21	none (no result: Sfp PPTase inh, L3MBTL1 inh)
COc1ccc(C2NC(c3ccc4c(c3)OCO4)=CC(c3ccccc3O)N2)cc1OC (stereo not drawn)	none (no result: BAZ2B block, Sfp PPTase inh, G9a block, L3MBTL1 inh)
CC(C)C[C@H](NC(=O)c1nc[nH]c1C(=O)N[C@@H](CCCCN)C(=O)OC(C)(C)C)C(=O)OC(C)(C)C	none (no result: BAZ2B block, Sfp PPTase inh, G9a block)
COc1ccc(N=C2S/C(=C\c3ccc(OCC(=O)O)cc3)C(=O)N2CCc2c[nH]c3ccccc23)cc1	JMJD2A Tudor 8.9µM, BAZ2B block 14µM, HP1b chromo inh 18µM, Sfp PPTase inh inconclusive
Cc1ccc(S(=O)(=O)CCc2nnc(NC(=O)CCl)s2)cc1C	G9a block 79µM
CNc1ncnc2c1ncn2[C@H]1C[C@H](OP(=O)(O)O)[C@H](COP(=O)(O)O)O1	Sfp PPTase inh 28µM (no result: JMJD2A Tudor, BAZ2B block, HP1b chromo inh, G9a block, L3MBTL1 inh)
O=C(OCC(=O)N1CCCC1)c1ccccc1O	none (no result: L3MBTL1 inh)
COC(=O)C1=C(C)N(CCc2ccc(OC)c(OC)c2)C(=O)C1	G9a block inconclusive (no result: L3MBTL1 inh)
COc1ccc(-c2nc(C#N)c(N3CCc4ccccc4C3)o2)cc1OC	JMJD2A Tudor inconclusive, BAZ2B block 7.08µM, G9a block 28.2µM
Cn1c(SCc2ccccc2)nnc1-c1cnccn1	none (no result: G9a block)
CCN(CC)CCNC(C(=O)Nc1ccc([N+](=O)[O-])cc1Br)c1ccccc1 (stereo not drawn)	BAZ2B block inconclusive, G9a block inconclusive
CCOC(=O)c1cnc2ccc(OC)cc2c1NCc1ccccc1	none
CO/N=C/C=C1/N(C)c2ccccc2C1(C)C	BAZ2B block inconclusive, G9a block 50µM
O=C(CSc1ccccn1)Nc1ccc2ccccc2c1	none (no result: JMJD2A Tudor, HP1b chromo inh)

Bioassay records deposited in PubChem by National Center for Advancing Translational Sciences (NCATS).
